# Data from PubChem BioAssay (NCATS).
# Inconclusive results are not listed. A number with no mark means an inactive call. Calls come from the whole dose curve; as a rule, active = well fitted inhibition curve with a large enough effect; inconclusive = small, poorly fitted or top-dose-only effect; inactive = flat fitted curve, though single readings scatter.
# Target: Calcium and integrin-binding protein 1 (Homo sapiens) (UniProt Q99828)
# Test: Primary qHTS for Identification of Calcium Integrin Binding Protein 1 (CIB1) Competitor (AID 1508620);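 note: GST tagged CIB1 binding a fluorescein labelled alphaIIb integrin peptide tracer; top concentration of the series differs between compounds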
# Conditions: CIB1-GST / FITC-alphaIIb peptide fluorescence polarization; series mostly up to 114 µM; activity change, negative = inhibition: at the top concentration
# Description: Assay Provider: Ulhas P. Naik, PhD Sidney Kimmel Medical College Thomas Jefferson University, Philadelphia, PA Primary function of platelets is to maintain hemostasis. At the site of vascular injury, platelets adhere to adhesive proteins such as collagen and von Willebrand factor. Adherent platelets are activated and generate soluble platelet agonists such as thrombin, ADP and thromboxane A2. Following exposure of circulating platelets to these agonists, results in platelet shape change, granule secretion and activation of platelet integrin alphaIIb-beta3. Ligand binding to activated integrin alphaIIb-beta3 triggers outside-in signaling, leading to platelet aggregation, stabilization of platelet plug, and clot retraction. Upon atherosclerotic plaque rupture also causes platelet plug formation, which underlies a number of cardiovascular diseases such as myocardial infraction and stroke. A number of anti-platelet drugs such as aspirin, clopidogrel, prasugrel, vorapaxar, and eptifibatide are currently available to prevent the thrombotic complications. However, these anti-platelet agents have several limitations including inherent variability in individual responses, developing resistance, and serious bleeding side effects. For these reasons they are not suitable for long-term protection. Based on the experiences with current anti-platelet drugs, it appears that the most useful therapeutic approach is to intersect the secondary responses such as integrin outside-in signaling or recruitment of platelets by TxA2 and secreted ADP. Compounds, which can largely preserve the primary hemostatic function of platelets but inhibit secondary response will be most desired therapeutic agents for treatment of cardiovascular disease. CIB1 is a calcium integrin binding protein, which specifically interact with the alphaIIb subunit of integrin alphaIIb-beta3. Binding of CIB1 to alphaIIb regulates the outside-in signaling in platelets, which is needed for thrombus stabilization and thrombus growth. […] Therefore, we propose that discovery of a small molecule that can prevent the association of CIB1 and alphaIIb-beta3 will be a potential anti-platelet agent that can block the thrombus formation without undue effect on hemostasis. Reference: [1] Naik MU, Nigam A, Manrai P, et al. CIB1 deficiency results in impaired thrombosis: the potential role of CIB1 in outside-in signaling through integrin alpha IIb beta 3. J Thromb Haemost.
# PROTOCOL TABLES SEQUENCE No. (1, 2, 3, etc.); […] (e.g., Cells, Incubation, Reagent, etc.); VALUE and DESCRIPTION. 1; Reagent; 3 uL; Protein or buffer (4/3x) 2; Compound; 46 nL; Control inhibitor / compound library 3; Time; 15 min; Room temperature incubation 4; Reagent; 1 uL; Fluorescent labeled peptide (4x) 5; Time; 1000 rpm; Centrifuge 6; Time; 15 min; Room temperature incubation 7; Detection; Ex 480/ Em 540; ViewLux Fluorescence Read NOTES (numbers refer to sequence above) 1; Protein Mixture: C1B1-GST (final concentrations of 1 uM). […] 3; Room temperature incubation. 4; Fluorescent Labeled Peptide: FITC-aIIb (final concentration of 100 nM). Sequence of alphaIIb peptide: Acetyl-[…]-FITC (purity is 95.83%). 5; Centrifuge 1000 rpm (164 g) for 15 seconds. 6; Room temperature incubation. 7; ViewLux Fluorescent Polization Read: excitation = 480(20) / emission = 540(25) S and P; FITC Dichroic mirror.
# % is set by controls: 0 for no effect and ±100 for the full control effect.
# Chain of Calcium and integrin-binding protein 1 (Homo sapiens) (Q99828 whole entry, looked up): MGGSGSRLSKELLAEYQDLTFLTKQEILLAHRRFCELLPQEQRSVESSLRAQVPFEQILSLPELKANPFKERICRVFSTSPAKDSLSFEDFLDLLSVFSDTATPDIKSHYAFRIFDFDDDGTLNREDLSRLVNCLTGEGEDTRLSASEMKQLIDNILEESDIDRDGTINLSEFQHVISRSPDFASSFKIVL
row,Structure (SMILES),"activity change, negative = inhibition"
1,NNc1nnc(NN)c2ccccc12,-1.39%
2,CC(C)CCOC(=O)c1ccc(N(C)C)cc1,-3.42%
3,CCN(CC)S(=O)(=O)c1ccc(C(=O)O)cc1,1.22%
4,O=C(O)Cc1cn(-c2ccccc2)nc1-c1ccc(Cl)cc1,-7.61%
5,CC[N+](C)(CC)CCOC(=O)C1c2ccccc2Oc2ccccc21,3.77%
6,CCc1nnc(NS(=O)(=O)c2ccc(N)cc2)s1,-1.21%
7,CCOC(=O)[C@H](CCc1ccccc1)N[C@@H](C)C(=O)N1CCC[C@H]1C(=O)O,1.69%
8,O=C(O)CCCc1ccccc1,-2.11%
9,Cc1ccc(S(=O)(=O)NC(=O)NC2CCCCCCC2)cc1,0.208%
10,CCS(=O)(=O)CCn1c([N+](=O)[O-])cnc1C,2.49%
11,CN(C/C=C/C#CC(C)(C)C)Cc1cccc2ccccc12,-3.21%
12,Cc1c(C)c2c(c(C)c1OC(=O)c1cccnc1)CC[C@@](C)(CCC[C@H](C)CCC[C@H](C)CCCC(C)C)O2,-0.329%
13,CCCNC(C)(C)COC(=O)c1ccccc1,0.784%
14,CC(=O)N1C[C@H](O)C[C@H]1C(=O)O,11.4%
15,Cc1cccc(Nc2ccccc2C(=O)O)c1C,-3.91%
16,Cc1cccc(C)c1NC(=O)CC12CCCN1CCC2,4.89%
17,CCCCC1(COC(=O)CCC(=O)O)C(=O)N(c2ccccc2)N(c2ccccc2)C1=O,-3.35%
18,CCCCCCCCCCC(CO)CCCCCCCC (stereo not given),-3.51%
19,O=C1C(c2[nH]c3ccccc3c2O)=Nc2ccccc21,-11.4%
20,O=C(CCBr)N1CCN(C(=O)CCBr)CC1,-2.38%

row,Structure (SMILES),"activity change, negative = inhibition"
1,O=c1[nH]c2cc(C(F)(F)F)c(N3CCOCC3)cc2n(CP(=O)(O)O)c1=O,-2.64%
2,C[N+](C)(C)CC[N+]1(C)Cc2c(Cl)c(Cl)c(Cl)c(Cl)c2C1,3.38%
3,NS(=O)(=O)c1cc(-c2nn[nH]n2)c(NCc2cccs2)cc1Cl,0.556%
4,Cc1c(C(=O)NCCO)[n+](=O)c2ccccc2n1[O-],-1.45%
5,O=C(O)/C=C/c1ccc(Cn2ccnc2)cc1,2.3%
6,CCCCCC(N)=O,1.55%
7,CN(C(=O)c1c(O)c2ccccc2n(C)c1=O)c1ccccc1,2.35%
8,CC(=O)Nc1ccc(C(=O)O)cc1,2.01%
9,CCOC(=O)OC(C)OC(=O)[C@@H]1N2C(=O)[C@@H](NC(=O)[C@H](N)c3ccccc3)[C@H]2SC1(C)C (stereo not given in full),3.17%
10,Cc1cccc(C(=O)O)c1O,2.73%
11,CCC(C)(CN(C)C)OC(=O)c1ccccc1 (stereo not given),0.0807%
12,O=c1[nH]c(=O)c2ccccc2o1,-3.94%
13,Nc1ccc(C(=O)Oc2ccccc2)c(O)c1,-1.13%
14,Nc1ncnc2c1ncn2[C@@H]1O[C@H](COP(=O)(O)O)[C@@H](O)[C@H]1O,-1.48%
15,O[C@@H]1CO[C@H]2[C@@H]1OC[C@@H]2O,1.35%
16,C[C@@H](c1ncncc1F)C(O)(Cn1cncn1)c1ccc(F)cc1F (stereo not given in full),4.91%
17,O=C(O)Cn1c(C(=O)Nc2nc(-c3ccccc3Cl)cs2)cc2ccccc21,-19%
18,CC(C)=CCC/C(C)=C/CO,7.14%
19,CC[N+](CC)(CC(=O)Nc1c(C)cccc1C)Cc1ccccc1,2.9%
20,CCCCOC(=O)c1ccc(N)cc1,-2.43%
